MEKK2 mut-MEK5 – signal of MEK5 binding to mutant human MEKK2 PB1 domain | bead flow cytometry, Alexa488-MEK5 binding to MEKK2 mutant | percent response, % at 10 µM | 290,000 tested, 0.35% active | AID 1530; in the data active means percent response above about 24%, passing the limit was not always enough
GRK2 inh – blocks RNA aptamer binding to human GRK2; bead flow cytometry, FAM-aptamer displacement from GRK2; P25098; inhibition of aptamer binding, % at 10 µM; 330,000 tested, 0.59% active;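 active means inhibition of aptamer binding above 40%, roughly 3 SD of noise, on plates passing a quality check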;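 further: median bead fluorescence of bound FAM aptamer so fluorescent compounds give negative values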
MEKK3 PB1 HTS – raises or lowers MEK5 binding to the human MEKK3 PB1 domain; bead-based flow cytometry, Alexa488-MEK5 binding to MEKK3; actives lie on both sides; 0 = blocked by unlabeled MEK5, 100 = vehicle; binding response (% of control), % at 10 µM; 290,000 tested, 1.4% active; AID 1529;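 active means binding response more than 3 SD above or below the average of its plate-row segment, actives on both sides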;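 further: Alexa488 bead fluorescence after subtracting the streptavidin-only scavenger bead signal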
Target sequence (Q99759 whole entry, looked up, the tested form may be a part): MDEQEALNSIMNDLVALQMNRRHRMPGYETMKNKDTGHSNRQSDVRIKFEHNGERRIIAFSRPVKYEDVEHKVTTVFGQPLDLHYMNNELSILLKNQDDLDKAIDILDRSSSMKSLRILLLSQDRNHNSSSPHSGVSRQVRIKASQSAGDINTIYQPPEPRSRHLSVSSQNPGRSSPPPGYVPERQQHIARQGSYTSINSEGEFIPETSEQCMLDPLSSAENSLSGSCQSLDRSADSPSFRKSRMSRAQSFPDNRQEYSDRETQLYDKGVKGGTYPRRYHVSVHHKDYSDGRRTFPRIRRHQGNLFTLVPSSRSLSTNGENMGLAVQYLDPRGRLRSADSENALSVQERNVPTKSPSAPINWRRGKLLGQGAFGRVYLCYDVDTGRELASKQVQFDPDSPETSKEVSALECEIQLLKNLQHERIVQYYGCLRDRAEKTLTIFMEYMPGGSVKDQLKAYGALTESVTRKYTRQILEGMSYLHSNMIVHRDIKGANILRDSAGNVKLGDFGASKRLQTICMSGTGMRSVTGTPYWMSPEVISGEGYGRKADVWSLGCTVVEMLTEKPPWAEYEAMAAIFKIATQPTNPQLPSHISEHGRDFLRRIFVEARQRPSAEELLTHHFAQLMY
MEKK2 WT-MEK5 – raises or lowers MEK5 binding to wildtype human MEKK2 PB1 domain; Q9Y2U5; bead flow cytometry, Alexa488-MEK5 binding to MEKK2 WT; actives lie on both sides; binding response (% of control), % at 10 µM; 290,000 tested, 1.1% active; in the data active means binding response below about 67% or above about 130%
GRK2 inh confirm – confirmation of human GRK2 inhibitors displacing RNA aptamer. shares compounds with GRK2 inh. bead-bound GRK2, FAM-aptamer displacement, flow cytometry. aptamer displacement, % at 10 µM. 2,000 tested, 4% active. AID 504451;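 active means aptamer displacement above 40%, near three times the noise of non-fluorescent compounds, on plates passing quality checks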;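 further: negative values mostly reflect intrinsic compound fluorescence rather than true enhancement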
FAM quench CP1 – quenches fluorescent RNA aptamer, GRK2 hit artifact; shares compounds with GRK2 inh; Carboxyfluorescein RNA aptamer on beads, flow cytometry quenching; hits give low values; fluorescence response (% of DMSO), % at 10 µM; 2,000 tested, under 10 active; AID 504580;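 active means compounds that quench the bead-bound fluorescent RNA probe, cutting fluorescence to under half of the solvent control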;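 further: counterscreen run without GRK2 so only probe quenching by compound is measured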
GRK2 confirm 2 – human GRK2 inhibition confirmation, cherry pick 2; shares compounds with GRK2 inh; bead-bound GRK2, FAM-aptamer displacement, flow cytometry; inhibition of aptamer binding, % at 10 µM; 360 tested, under 10 active; AID 504782;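 active means inhibition of aptamer binding above 40%, about triple the noise seen with nonglowing compounds, on plates passing quality control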;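 further: negative values mostly come from compounds that fluoresce themselves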
FAM quench SP – counter-screen for GRK2 binding hits: quenchers of fluorescent RNA aptamer. shares compounds with GRK2 inh. carboxyfluorescein RNA aptamer beads, flow cytometry quenching; hits give low values. fluorescence response vs DMSO, % at 10 µM. 360 tested, under 10 active;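 active means response vs DMSO under 50%, meaning signal dropped by over half, treated as fluorescence quencher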;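 further: labelled aptamer on streptavidin beads without GRK2 as a quench counter-screen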
Of the large screens only hits and unclear results are named; the others gave an inactive call (follow-up assays come after a bar, where shown). Compounds with a hit are over-represented: about 2.5% of the library has one in this group of screens.

OCCc1ccccc1	none | GRK2 inh confirm inactive | FAM quench CP1 inactive
CCc1noc(C)c1C(=O)NNC(=O)c1ccccc1Cl	none (no result: MEKK2 mut-MEK5, MEKK3 PB1 HTS, MEKK2 WT-MEK5)
CC(OC(=O)CCC(=O)c1cccs1)C(=O)NC1CCCCC1C (stereo not given)	none (no result: MEKK2 mut-MEK5, MEKK3 PB1 HTS, MEKK2 WT-MEK5)
COC(=O)C(Cc1ccccc1)NC(=O)CNC(=O)c1ccc(Br)cc1 (stereo not given)	none
Cc1nn(-c2cccc(Cl)c2)nc1C(=O)Nc1cccc(C(=O)NC2CC2)c1	none (no result: MEKK2 mut-MEK5, MEKK3 PB1 HTS, MEKK2 WT-MEK5) | GRK2 inh confirm inactive | FAM quench CP1 inactive
Cn1c(N)c(C(=O)CSc2nnc(-c3ccccc3F)n2C2CC2)c(=O)n(C)c1=O	none
Cn1cc(C(=O)c2ccc(Cl)cc2Cl)cc1C(=O)N/N=C(\N)COc1ccc(Cl)cc1	none
Cc1csc(NC(=O)C2CCCCN2S(=O)(=O)c2ccccc2)n1 (stereo not given)	GRK2 inh 95.0 (no result: MEKK2 mut-MEK5, MEKK3 PB1 HTS, MEKK2 WT-MEK5) | GRK2 inh confirm inactive | FAM quench CP1 inactive
COc1ccccc1NC(=O)N1CCC(c2nc3cc(C)c(C)cc3[nH]2)CC1	none | GRK2 inh confirm inactive | FAM quench CP1 inactive
Cc1cccc(CN2CCN(Cc3ccc4nonc4c3)CC2CCO)n1 (stereo not given)	GRK2 inh 41 | GRK2 inh confirm inactive | FAM quench CP1 inactive
O=C(CCc1ccccc1)Nc1nc2n(n1)C(c1ccc(Cl)cc1)CC(=O)N2 (stereo not given)	GRK2 inh 100 | GRK2 inh confirm inactive | FAM quench CP1 inactive
O=Cc1c[nH]c2ccc(C(=O)c3ccccc3)cc12	none
NC(=O)C1CCN(CC(=O)N2c3ccccc3CCc3ccccc32)CC1	none | GRK2 inh confirm inactive | FAM quench CP1 inactive
O=C(NC1CCCc2ccccc21)C1CCN(c2nnc(-n3cccc3)s2)CC1 (stereo not given)	none | GRK2 inh confirm inactive | FAM quench CP1 inactive
O=C(NCCC1=CCCCC1)C1CCN(c2nnc(-n3cccc3)s2)CC1	none | GRK2 inh confirm inactive | FAM quench CP1 inactive
Oc1ccccc1CN1CCN(C(O)(c2ccccc2)c2ccccc2)CC1	none
O=[N+]([O-])c1cccnc1N1CCN(c2ccccc2F)CC1	GRK2 inh 46 | GRK2 inh confirm inactive | FAM quench CP1 inactive
Cc1ccc(-c2c(C#N)c(N)n(-c3ccc(C)cc3)c(=O)c2C#N)cc1	GRK2 inh 42 | GRK2 inh confirm inactive | FAM quench CP1 inactive
COc1ccc([C@H]2CC(=O)C=C(c3ccccc3Oc3ccccc3)C2)cc1	GRK2 inh 60.0 (no result: MEKK2 mut-MEK5, MEKK3 PB1 HTS, MEKK2 WT-MEK5) | GRK2 inh confirm inactive | FAM quench CP1 inactive
CC(C(=O)N(C)C1CCCCC1)N1CCC(C(N)=O)CC1 (stereo not given)	none
COc1cc(SSc2cc(OC)cc([N+](=O)[O-])c2N)c(N)c([N+](=O)[O-])c1	GRK2 inh 87 | GRK2 inh confirm inactive | FAM quench CP1 inactive
COC(=O)CNc1n[nH]c(=S)[nH]c1=O	GRK2 inh 85 (no result: MEKK2 mut-MEK5, MEKK3 PB1 HTS, MEKK2 WT-MEK5) | GRK2 inh confirm inactive | FAM quench CP1 inactive
CCC(C)NC(=O)CNC(=O)c1nn(-c2ccc(OC)cc2)c(=O)c2ccccc12 (stereo not given)	GRK2 inh 44 | GRK2 inh confirm inactive | FAM quench CP1 inactive
O=C(NCc1cccnc1)C1CCCN(Cc2cnn(-c3ccccc3)c2-n2cccc2)C1 (stereo not given)	none | GRK2 inh confirm inactive | FAM quench CP1 inactive
COc1cc(C(=O)NNC(=O)C2CC2)cc(OC)c1OC	none
CCOC(=O)c1cc(CN2CCOCC2)oc1-c1ccccc1	GRK2 inh 69 | GRK2 inh confirm inactive | FAM quench CP1 inactive
O=C(c1ccc(-n2ccnc2)cc1)N1CCCC(CO)(Cc2cccc(Cl)c2)C1 (stereo not given)	none
Cc1cc(OCC(=O)N2CCN(c3cccc(Cl)c3)CC2)c2c(C)c(C)c(=O)oc2c1	GRK2 inh 55 | GRK2 inh confirm inactive | FAM quench CP1 inactive
CC(C)C(=O)Nc1ccc(-c2csc(-c3ccccc3)n2)cc1	none
CN(Cc1cccnc1)Cc1c(C(=O)N2CCc3ccccc3C2)nc2ccc(Cl)cn12	GRK2 inh 93 | GRK2 inh confirm inactive | FAM quench CP1 inactive
COCCNC(=O)c1ccc(-n2c(SCc3ccncc3)nc3ccccc3c2=O)cc1	none
CCn1c(SCC(=O)N2CCCC2)nnc1-c1ccco1	GRK2 inh 47.0 | GRK2 inh confirm inactive | FAM quench CP1 inactive
O=C(COC(=O)c1ccco1)NC1CCCC1	none
COc1cccc(NC(=O)CCCCCN2C(=O)[C@@H]3Cc4ccccc4CN3C2=O)c1	none | GRK2 inh confirm inactive | FAM quench CP1 inactive
O=C(Nc1ccc(F)cc1F)c1noc2c1CCC2	GRK2 inh 59 | GRK2 inh confirm inactive | FAM quench CP1 inactive
O=C(N/N=C/c1cccnc1)c1cc(O)c(O)c(O)c1	GRK2 inh 44 | GRK2 inh confirm inactive | FAM quench CP1 inactive
CC(C)CNC(=S)N(CCCN(C)C)Cc1cc2cc3c(cc2[nH]c1=O)OCCO3	none
Cc1noc(C)c1NC(=O)N(C)C[C@H]1Oc2ccc(NS(=O)(=O)c3cn(C)cn3)cc2C(=O)N([C@H](C)CO)C[C@@H]1C	none (no result: MEKK2 mut-MEK5, MEKK3 PB1 HTS, MEKK2 WT-MEK5)
Cc1ccc(CNC(=O)COC(=O)Cc2ccc(-c3ccccc3)cc2)cc1	none | GRK2 inh confirm inactive | FAM quench CP1 inactive
O=C(Cn1cnc2c(nnn2Cc2ccccc2F)c1=O)OCc1ccccc1	GRK2 inh 82 (no result: MEKK2 mut-MEK5, MEKK3 PB1 HTS, MEKK2 WT-MEK5) | GRK2 inh confirm inactive | FAM quench CP1 inactive
O=C(NCC1OCCc2ccccc21)c1ccc(NC(=O)c2ccccc2Cl)cc1 (stereo not given)	GRK2 inh 47 | GRK2 confirm 2 inactive | FAM quench SP inactive
Cc1cccc(C)c1NC(=O)CSc1nnc(-c2ccco2)c(-c2ccco2)n1	GRK2 inh 47 | GRK2 inh confirm inactive | FAM quench CP1 inactive
CC(=O)NC1C(=O)N(CCN2CCOCC2)c2ccc(Cl)cc21 (stereo not given)	GRK2 inh 98 | GRK2 inh confirm inactive | FAM quench CP1 inactive
CC1Cc2ccccc2N1C(=O)CSc1nncs1 (stereo not given)	GRK2 inh 75 (no result: MEKK2 mut-MEK5, MEKK3 PB1 HTS, MEKK2 WT-MEK5) | GRK2 inh confirm inactive | FAM quench CP1 inactive
CCNc1nc(C#N)nc2c1ncn2-c1cc(F)cc(F)c1	none (no result: MEKK2 mut-MEK5, MEKK3 PB1 HTS, MEKK2 WT-MEK5)
COc1ncc(C2=CC(=O)CC(C)(C)C2)cn1	none (no result: MEKK2 mut-MEK5, MEKK3 PB1 HTS, MEKK2 WT-MEK5)
CCC(=O)Nc1ccc(C(=O)COC(=O)Cc2ccsc2)cc1	GRK2 inh 48 (no result: MEKK2 mut-MEK5, MEKK3 PB1 HTS, MEKK2 WT-MEK5) | GRK2 inh confirm inactive | FAM quench CP1 inactive
Cc1cc(-c2ccccc2)c2c(n1)sc1c(O)cc(=O)[nH]c12	none
CCOc1ccc(NC(=O)C2CC(=O)OC2c2ccccc2)cc1 (stereo not given)	GRK2 inh 82 | GRK2 inh confirm inactive | FAM quench CP1 inactive
Cc1ccc(-n2nc(C)c(C(=O)Nc3cccc(C(=O)NC4CC4)c3)n2)c(C)c1	none (no result: MEKK2 mut-MEK5, MEKK3 PB1 HTS, MEKK2 WT-MEK5) | GRK2 inh confirm inactive | FAM quench CP1 inactive
